Screening results from PubChem BioAssay.
The sample as a whole holds a higher share of hits than the screen did.
G9a inh: blocks human histone lysine methyltransferase G9a; G9a H3K9 monomethylation, AlphaScreen, 2 h; Potency, µM (top dose mostly 102 µM), for inactives: at the highest dose activity, negative = inhibition, usual class: inhibitors; 350,000 tested, 8.8% active; note: % is set by controls: 0 for no effect and ±100 for the full control effect; nearly all actives have a fitted effect of over 75% in size
Target sequence (Q96KQ7 913-1193 limits assumed): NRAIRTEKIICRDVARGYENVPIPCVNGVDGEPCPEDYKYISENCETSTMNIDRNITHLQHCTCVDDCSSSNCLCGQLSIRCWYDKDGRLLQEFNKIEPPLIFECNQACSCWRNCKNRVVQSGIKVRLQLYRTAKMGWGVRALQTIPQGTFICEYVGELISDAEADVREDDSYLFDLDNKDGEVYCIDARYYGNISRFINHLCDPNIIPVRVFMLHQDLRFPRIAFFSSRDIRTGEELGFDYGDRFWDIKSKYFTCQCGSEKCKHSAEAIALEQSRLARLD
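AlphaScreen detection with an anti-monomethyl H3K9 antibody quantified product after a 2 h room-temperature reaction containing 500 nM biotinylated H3K9 peptide, 20 µM SAM and 20 nM enzyme, which had been preincubated 15 min with compound.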
VDR inhibitor: vitamin D3 receptor (human) inhibition; 400,000 tested, 0.93% active; VDR-SRC2-3 peptide fluorescence polarization, 2 h; Potency, µM, inactives show max response, negative = inhibition, usual class: inhibitors; note: % is set by controls: 0 for no effect and ±100 for the full control effect
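VDR–SRC2-3 interaction, FP format. Cmpds 23 nl via pintool, brief spin, 2 h ambient incubation.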
ALOX12 inh: inhibitors of human 12S-lipoxygenase ALOX12. P18054. purified 12hLO, xylenol orange hydroperoxide absorbance. Potency, µM (doses to about 108 µM), inactives show at the highest dose activity change, negative = inhibition, hits mostly inhibitors. 580,000 tested, 1.1% active. AID 1671190; note: % is set by controls: 0 for no effect and ±100 for the full control effect
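Purified human 12hLO at 150 nM in 25 mM Hepes, 0.01% Triton X-100, pH 7.0, preincubated 15 min at room temperature with compound. Reaction started with 40 uM arachidonic acid, 30 min at room temperature. Hydroperoxide measured by Fe-xylenol orange, 573/405 nm absorbance ratio.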
Sfp inh: blocks B. subtilis Sfp PPTase activity; Biochemical Sfp PPTase activity, qHTS; Potency, µM, inactives show largest response in the series, negative = inhibition, actives largely listed as inhibitors; 310,000 tested, 3.5% active;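 note: the enzyme is Sfp with the accession as filed and its product quenches rhodamine fluorescence; 0% = enzyme reaction without inhibitor and -100% = no enzyme wells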
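Buffer: 50 mM Hepes-Na pH 7.6, 10 mM MgCl2, 0.01% Nonidet P-40, 0.01% BSA. Enzyme 15 nM, pre-exposed to compound 15 min; substrates then added and fluorescence change tracked over 30 min.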
Glioma ERSR ind: inducers of ER stress response in human glioma cells; U87-MG GRP78 promoter luciferase reporter, 16 h; AID 602332; Potency, µM, without a hit: top-dose activation, actives largely listed as activators; 420,000 tested, 0.02% active; note: series mostly up to about 76 µM; % of control where 0% means no effect; nearly all actives have a fitted effect of over 35% in size
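ERSR induction read as luciferase luminescence (Bright-Glo, 10 min at room temperature) in stably transfected human U87-MG glioma cells exposed to compounds for 16 h, using GRP78 as sensor.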
* hit, by the source's call; ? = inconclusive; · = not tested or not shown; [ ] = remark or other dose. Calls come from the whole dose curve; as a rule, active = well fitted curve in the direction sought with a large enough effect; inconclusive = small, poorly fitted or top-dose-only effect, or another doubt; inactive = no such curve, though single readings can be large; an effect the other way counts as inactive or inconclusive. Potency is the fitted concentration of half-maximal effect.

SMILES	G9a inh	VDR inhibitor	ALOX12 inh	Sfp inh	Glioma ERSR ind
CCCn1c(C(C)Nc2nc(-c3ccc(C)cc3)cs2)nc2ccccc21 (stereo not given)	89µM*	2%	-16%	-9%	0%
O=C(CN1C(=O)c2ccccc2S1(=O)=O)c1ccccc1F	2%[12.7 µM]	-4%	136%	-9%	-14%
COc1cc(S(=O)(=O)N2CCN(Cc3ccccc3)CC2)ccc1Br	45µM*	14%	0%	0%	-5%
Cc1c(-c2ccccc2)oc2c(C(=O)NC3CCN(Cc4ccccc4)C3)cccc2c1=O (stereo not given)	·	·	-28%	·	·
COc1ccc(-c2ccc3c(N)c(C(=O)NC(C)C)sc3n2)cc1OC	-44%	2%	?	?	3%
CC1=C[C@@H](CNc2ccccn2)[C@H](C(C)C)C[C@H]1Cc1nnc(-c2ccc(C)cc2)o1	·	·	0%[176 µM]	·	·
COc1ccc(N=Nc2c(C)[nH]c3ccccc23)cc1	·	-19%	?	·	15%
CCn1c2ccccc2c2cc(NC(C)=O)ccc21	5%	7%	?	4%	-2%
Clc1ccc(OCCn2ccnc2)c(Br)c1	13µM*	-6%	3.2µM*	-15%	-4%
CCOc1ccc(S(=O)(=O)Nc2nc3ccccc3nc2N2CCC(O)CC2)cc1	·	·	0%	·	·
O=C(/C=C/c1ccc(O)cc1)c1ccc(-c2ccccc2)cc1	·	·	42%	·	·
Cc1ccc(C(=O)Nc2ccc3c(c2)OCO3)cc1	?	-5%	21%	4%	-7%
COc1ccc(CNC(=S)Nc2ccccc2Cl)cc1	35%[59 µM]	0%	?	-2%	5%
CC(=O)c1cc(Cl)ccc1OCC(=O)Nc1cccc(S(=O)(=O)N2CCCC2)c1	7.1µM*	13%	17%	·	3%
CCOC(=O)c1c(NC(=O)COc2ccccc2F)sc2c1CCCC2	9%[59 µM]	-3%	-21%	·	·
Nc1ccccc1C(=O)N(Cc1ccccc1)Cc1ccccc1	12%[59 µM]	-21%	0%	27%	-3%
Cc1cc(N2CCC(C)CC2)nc2cccc(O)c12	50µM*	-4%	?	15%	1%
CCn1c(=O)cc(OCC(=O)N2CCN(c3ccc(C)cc3)C(C)C2)c2ccccc21 (stereo not given)	6.3µM*	-18%	-9%	·	-8%
Cc1cc(=O)[nH]c(-n2ncc(C#N)c2N)n1	2.8µM*	-20%	0%	56µM*	1%
CC(C)(C)n1ncc2c1NC(=O)CC21C(=O)Nc2cccc(Cl)c21 (stereo not given)	·	·	-24%	·	·
CCC1CCCCN1C(=O)CNCC1CCCO1 (stereo not given)	18µM*	-9%	?	1%	-8%
O=C(N/N=C/C=C\c1ccco1)c1cccs1	?	-9%	?	22µM*	10%
Cc1ccc(-n2ncc3c2NC(=O)CC32C(=O)Nc3ccccc32)c(C)c1 (stereo not given)	·	·	-8%	·	·
O=C(O)c1c2c(nc3ccc(Cl)cc13)CCC2	40µM*	-14%	3%	1%	-4%
COc1ccc(-c2[nH]nc3c2C(c2ccc4c(c2)OCO4)CC(=O)O3)cc1 (stereo not given)	·	·	45µM*	·	·
SMILES	G9a inh	VDR inhibitor	ALOX12 inh	Sfp inh	Glioma ERSR ind
O=C(O)CCN1C(=O)/C(=C2\C(=O)N(Cc3ccc(F)cc3)c3ccccc32)SC1=S	16µM*	?	?	-12%	-1%
COCCN(C(=O)COC(=O)C1CCC(C(C)(C)C)CC1)c1c(N)n(Cc2ccccc2)c(=O)[nH]c1=O (stereo not given)	32µM*	11%	?	·	-2%
CN(C)c1ccc(NC(=O)c2cccc(C(=O)Nc3ccc(N(C)C)cc3)n2)cc1	3.2µM*	79µM*	-7%	-24%	-10%
CC1(C(=O)NS(=O)(=O)c2cccc(F)c2)CCN1C(=O)c1ccccc1CCc1ccccc1 (stereo not given)	·	·	7.1µM*	·	-1%
CC(C)C(=O)Nc1cc2c(cc1Sc1ccccc1Cl)n(C)c(=O)n2C	·	·	3%	·	·
Cc1ccc(C(=O)N/C(=C\c2cccs2)C(=O)N2CCN(C)CC2)cc1C	71µM*	-1%	1%	9%	-1%
O=C(Cc1ccc(Cl)cc1)Nc1cccc(S(=O)(=O)Nc2ccccc2F)c1	-4%[59 µM]	-5%	-7%	21%	-3%
CN(C)S(=O)(=O)c1ccc(N2CCCCC2)c(C(=O)N2CCCc3ccccc32)c1	·	·	-11%	·	·
CCN(CC)S(=O)(=O)c1ccc(C)c(NCc2ccc(C#N)cc2)c1	·	·	-3%	·	·
COc1ccc(-c2c3c([nH]c(=S)c2C#N)CCC3)cc1	?	?	-22%	22µM*	2%
Cc1cc(C)c(NC(=O)COC(=O)c2cccc(O)c2)c(Cl)c1	·	·	-27%	·	·
O=C(CCCn1c(SCC(=O)c2ccc(O)c(O)c2)nc2ccccc2c1=O)NCC1CCCO1 (stereo not given)	35µM*	14%	1.8µM*	1%	3%
Cc1ccc(OCCCCN2CCCC(C)C2)c([N+](=O)[O-])c1 (stereo not given)	20µM*	1%	-24%	?	-5%
COc1ccc(C2CC(c3ccccc3O)=NN2c2ccccc2)cc1 (stereo not given)	·	19%	0%	·	-5%
Cc1cc(=O)[nH]c(SCC(=O)Nc2nc3ccccc3s2)n1	32µM*	?	-28%	79µM*	2%
CC1CN(C(=O)N[C@@H](Cc2ccccc2)C(=O)O)CC(C)O1 (stereo not given in full)	56µM*	9%	?	10%	7%
Cc1cccc(N2C(=O)CC(N3CCN(c4ccc(Cl)cc4)CC3)C2=O)c1 (stereo not given)	3%	17%	2%	5%	0%
CC(=O)OC/C=C/c1ccccc1	·	·	5%[176 µM]	·	·
CC(C)N1C(=O)C2(CCCCC2)C1C(=O)NCCCN1CCCc2ccccc21 (stereo not given)	·	·	411%	·	·
COC(=O)C(C)NC(=S)N1CCN(c2c(F)cc3c(=O)c(C(=O)O)cn(C4CC4)c3c2OC)CC1C (stereo not given)	-2%[12.7 µM]	-10%	8.9µM*	?	-3%
COC(=O)CCSc1nnc(-c2nn(Cc3ccccc3)c(=O)c3ccccc23)o1	·	·	-2%	·	·
CCc1ccc(CNc2ncc(-c3cccc(OC)c3)n2C)cc1	4µM*	-6%	?	·	·
C=CCn1c(/N=C/c2ccc(N(C)C)cc2)nc2ccccc21	45µM*	-20%	17%	13%	-3%
